Results filed as inconclusive are left out. Active and inactive are the calls of the source. Unless noted, how the calls were made is not given here.

A short description of assay [1]: qHTS profiling of the MIPE4 collection as inhibitors of Plasmodium falciparum (3D7) proliferation (AID 743344).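 Further: scaled between DMSO vehicle wells and 0.29 µM artemisinin as full inhibition.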 Conditions: P. falciparum 3D7 in erythrocytes, SYBR Green DNA fluorescence, 72 h; at 28.5 µM unless noted. The method in brief: (§1)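 Erythrocytes infected with P. falciparum (0.3% parasitemia, 2.5% hematocrit) incubated with compounds 72 h at 37 C, 5% CO2. Lysis with saponin/Triton buffer containing SYBR Green I, overnight at room temperature in the dark; DNA fluorescence (485/535 nm) normalised to 0.29 uM artemisinin and DMSO.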
Background: qHTS replaces the single test concentration by a dilution series.

Assay [2] is described as follows: qHTS profiling of the MIPE4 collection as inhibitors of Plasmodium falciparum (DD2) proliferation (AID 743345). Conditions: P. falciparum Dd2 in erythrocytes, SYBR Green DNA, 72 h; at 28.5 µM unless noted. The method in brief: as §1
Assay [3] can be described thus: qHTS profiling of the MIPE4 collection as inhibitors of Plasmodium falciparum (DD2) proliferation (Rep 2) (AID 743346). Conditions: P. falciparum Dd2 in erythrocytes, SYBR Green DNA, 72 h; at 28.5 µM unless noted. The method in brief:
as §1

Assay [4] can be described thus: qHTS profiling of the MIPE4 collection as inhibitors of Plasmodium falciparum (HB3) proliferation (AID 743347).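 Further: plate controls were DMSO vehicle wells for no effect and artemisinin wells for full effect.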 Conditions: P. falciparum HB3 in erythrocytes, SYBR Green DNA, 72 h; at 28.5 µM unless noted. In a few lines:
as §1

Assay [5] is described as follows: High-throughput drug toxicity screening in the BPDCN cell line Gen2.2 (AID 1224824).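 Further: cells exposed to compounds for 48 h before reading.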 Conditions: Gen2.2 BPDCN cells; at 45.8 µM (top of the series) unless noted. In a few lines: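 Gen2.2, 500 cells/well, phenol red-free RPMI/10% FBS/Pen-Strep; 48 h cpd, 37 °C/5% CO2; CTG lum, 15 min RT. Norm: DMSO = 100%, bortezomib 9.2 uM final = 0%.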
Assay [6] can be described thus: High-throughput drug toxicity screening in the BPDCN cell line Cal-1 (AID 1224825). The settings on record: Cal-1 BPDCN cell viability, qHTS; at 45.8 µM (top of the series) unless noted. In a few lines:
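Exponentially growing Cal-1 cells, 500 per well in phenol red-free RPMI with 10% FBS, were exposed to compounds for 48 h at 37 °C, 5% CO2. Viability was read by CellTiter-Glo luminescence and normalised to DMSO (100%) and 9.2 uM bortezomib (0%).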

Assay [7] in a line: qHTS assay for measurement of the activity of small molecule inhibitors on Zika virus induced Caspase-3 activity in human iPSC derived neural progenitor cells (hNPCs) (AID 1224857; active means well fitted curve in the direction sought with a large enough effect; an effect the other way counts as inactive or inconclusive; further: % of control where 0% means no effect; nearly all actives have a fitted effect of over 65% in size). In a few lines: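 Cells were plated at 350 per well and grown 16 to 20 hours. Compound pretreatment lasted one hour, after which ZIKV (2 FFU/cell) was added for 6 hours. Percent inhibition was normalized between uninfected and infected controls.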

Assay [8] in a line: qHTS assay for measurement of the activity of small molecule inhibitors on Zika virus induced Caspase-3 activity in human astrocytoma cells (AID 1224859; active means well fitted curve in the direction sought with a large enough effect; an effect the other way counts as inactive or inconclusive;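 further: plate controls were ZIKV-infected untreated cells for no effect and uninfected cells for full effect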). In a few lines: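 Percent inhibition of virus-induced caspase-3/7 signal is calculated against uninfected and ZIKV-infected control cells. Cells are SNB-19, infected at 2 FFU/cell for 6 h after 1 h compound exposure.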
Assay [9] is described as follows: qHTS Screen of the MIPE 4.0 Collection Against Ewings Sarcoma (TC71) (AID 1259253; active means well fitted curve in the direction sought with a large enough effect; an effect the other way counts as inactive or inconclusive; further: nearly all actives have a fitted effect of over 40% in size; further: potency means the concentration at half of the fitted maximal effect). In a few lines:
(§2)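 Measured: ATP luminescence (CellTiter-Glo) 10 min after reagent addition, following 48 h drug treatment. Relative luciferase units converted to percent activity, with no-cell wells as full and DMSO wells as zero inhibition.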

Assay [10] in a line: qHTS Screen of the MIPE 4.0 Collection Against Ewings Sarcoma (EW8) (AID 1259255; active means well fitted curve in the direction sought with a large enough effect; an effect the other way counts as inactive or inconclusive; further: potency means the concentration at half of the fitted maximal effect; nearly all actives have a fitted effect of over 35% in size). In a few lines:
as §2

Assay [11] can be described thus: qHTS Assay for Identifying Gametocytocidal Compounds (AID 743244; active means well fitted curve in the direction sought with a large enough effect; an effect the other way counts as inactive or inconclusive; further: potency means the concentration at half of the fitted maximal effect). The settings on record: P. falciparum 3D7 stage III-V gametocytes, alamarBlue, 72 h; max response: stronger effect = lower value. In a few lines: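 3D7 gametocytes, stages III–V, 20,000/well; cpd 72 h, 37 °C/5% CO2; + alamarBlue 24 h; fluor. Ex 525/Em 598.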
A short description of assay [12]: qHTS profiling for inhibitors of Plasmodium falciparum (3D7) proliferation (AID 743322).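 Further: infected erythrocytes exposed to compound for 72 h before lysis; 100% = DMSO vehicle wells and 0% = 0.29 µM artemisinin.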 Conditions: P. falciparum 3D7 proliferation; at 28.7 µM (top of the series). In a few lines:
as §1

Assay [13] can be described thus: qHTS profiling for inhibitors of Plasmodium falciparum (DD2) proliferation (AID 743323). Conditions: lower = more inhibition; at 28.7 µM (top of the series). In a few lines:
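SYBR Green fluorescence (ex 485, em 535 nm) of lysed cultures gives parasite DNA content; wells normalized to artemisinin (0.29 uM) and DMSO controls. Infected red cells: 0.3% parasitemia, 2.5% hematocrit, 72 h, 37 C.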

A short description of assay [14]: qHTS profiling for inhibitors of Plasmodium falciparum (HB3) proliferation (AID 743324; active means well fitted curve in the direction sought with a large enough effect; an effect the other way counts as inactive or inconclusive;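 further: 100% = DMSO vehicle wells and 0% = artemisinin-treated control wells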). Conditions: Plasmodium falciparum HB3 blood-stage proliferation; at 28.7 µM (top of the series). The method in brief:
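P. falciparum HB3 grown in erythrocytes (0.3% parasitemia, 2.5% hematocrit final) with compound for 72 h at 37 C, 5% CO2. Parasite DNA detected by SYBR Green after saponin/triton lysis overnight; normalized to 0.29 uM artemisinin and DMSO.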

In assay [1], `COc1cc(O)c2c(c1)C(=O)c1cc(C)cc(O)c1C2=O` gave a parasite growth, % of DMSO control of 81.1% [at 9.64 µM]. This molecule also gave a parasite growth remaining, % of DMSO control (lower = more inhibition) in assay [2] of 92.9% [at 9.64 µM]. Besides, the parasite growth, % of control (lower = inhibition) in assay [3] was 84.4% [at 9.64 µM]. For the same molecule, the growth, % of control in assay [4] worked out at 47.7% [at 9.64 µM]. For the same molecule, in [5], the cell viability, % of control (lower = more cytotoxic) is 154% [at 23.2 µM]. Moreover, the viability (% of control) in assay [6] came to 101% [at 23.2 µM]. Also, the Potency entry in assay [7], in [8] and in [9] was “inactive” each time.
Turning to `NC(=O)c1cnc(-c2ccc(C3(N)CCC3)cc2)c(-c2ccccc2)c1`, the parasite growth, % of DMSO control in [1] was determined as 55.3%. In [2], the parasite growth remaining, % of DMSO control (lower = more inhibition) is 65.3%. The parasite growth, % of control (lower = inhibition) in [3] was found to be 30%. The growth, % of control in assay [4] was 75.7%. In assay [5], the cell viability, % of control (lower = more cytotoxic) was 80.1%. The viability (% of control) in [6] is 67%. The Potency result in [7], in assay [8] and in assay [9] was “inactive” in each case.
For the molecule `CC(C)=CC[C@@H](O)C1=CC(=O)c2c(O)ccc(O)c2C1=O`, the parasite growth, % of DMSO control in assay [1] is 3.69%. Also, the parasite growth remaining, % of DMSO control (lower = more inhibition) in assay [2] was 5.8%. In addition, in [4], the growth, % of control stood at 2.71%. Further, the cell viability, % of control (lower = more cytotoxic) in [5] is 5.88%. Besides, in assay [6], the viability (% of control) came out at 13.2%. Further, the Potency result in assay [7] and in [8] was “inactive” throughout. Further, in [9], the Potency is 2.35 µM (active).
On to `CO[C@H]1C[C@@H]2CC[C@@H](C)[C@@](O)(O2)C(=O)C(=O)N2CCCC[C@@H]2C(=O)O[C@H]([C@H](C)C[C@@H]2CC[C@H](OC(=O)C(C)(CO)CO)[C@H](OC)C2)CC(=O)[C@H](C)C=C(C)[C@@H](O)[C@@H](OC)C(=O)[C@H](C)C[C@H](C)C=CC=CC=C1C`, for which, in assay [1], the parasite growth, % of DMSO control came out at 5.79%. For the same molecule, the parasite growth remaining, % of DMSO control (lower = more inhibition) in assay [2] was determined as 6.2%. In assay [4], this molecule gave a growth, % of control of 3.93%. The cell viability, % of control (lower = more cytotoxic) in [5] is 6.71%. Also, the viability (% of control) in assay [6] turned out to be 3.11%. For the same molecule, the Potency result in assay [7] and in [8] was “inactive” throughout.
In turn, `O=C(O)[C@H]1O[C@H](Oc2cc3oc(-c4ccccc4)cc(=O)c3c(O)c2O)[C@H](O)[C@@H](O)[C@H]1O` showed a parasite growth, % of DMSO control in assay [1] of 69.9%. For the same molecule, the parasite growth remaining, % of DMSO control (lower = more inhibition) in assay [2] worked out at 89%. The same molecule returned a parasite growth, % of control (lower = inhibition) in [3] of 57.6%. The growth, % of control in [4] was found to be 96.3%. The cell viability, % of control (lower = more cytotoxic) in assay [5] was found to be 46.5%. The viability (% of control) in [6] was determined as 105%. Moreover, the Potency result in [7] and in [8] was “inactive” each time.
Molecule `COc1cc(N2CCC(N3CCN(C)CC3)CC2)ccc1Nc1ncnc(Nc2ccccc2S(=O)(=O)C(C)C)n1` returned a parasite growth, % of DMSO control in [1] of 8.76%. The same molecule yielded a parasite growth, % of control (lower = inhibition) in assay [3] of 8.07%. The growth, % of control in assay [4] was determined as 4.08%. Also, in assay [5], the cell viability, % of control (lower = more cytotoxic) was found to be 2%. Besides, in assay [6], the viability (% of control) came to 6.26%. The Potency result in assay [7] and in [8] was “inactive” in each case. Also, in assay [10], the Potency is 20.9 µM (active).
`COCCOC(=O)C1=C(C)NC2=C(C(=O)CC(c3ccccc3OC)C2)C1c1cccc(O)c1` (stereo not drawn) had a parasite growth, % of DMSO control in assay [1] of 11.6%. Besides, in [2], the parasite growth remaining, % of DMSO control (lower = more inhibition) turned out to be 9.83%. In [3], this molecule returned a parasite growth, % of control (lower = inhibition) of 51.8%. In assay [4], this molecule showed a growth, % of control of 17.6%. For the same molecule, in assay [5], the cell viability, % of control (lower = more cytotoxic) was 4.78%. Further, the viability (% of control) in assay [6] was determined as 5.74%. In addition, the Potency entry in [7] and in assay [8] was “inactive” in each case.
For the molecule `CN1CCN(CCOc2cc(OC3CCOCC3)c3c(Nc4c(Cl)ccc5c4OCO5)ncnc3c2)CC1`, the Potency in [11] is 18.7 µM (active). In addition, in [12], the remaining parasite growth % (stronger effect = lower value) came to 0.208%. For the same molecule, the activity, percent of control in assay [13] turned out to be 1.7%. Moreover, the remaining proliferation (% of control), lower = more inhibition in assay [14] was -0.659%. In assay [1], this molecule had a parasite growth, % of DMSO control of 5.31%. Moreover, the parasite growth, % of control (lower = inhibition) in assay [3] came to 7.87%. The molecule also showed a growth, % of control in assay [4] of 6.19%. Moreover, the cell viability, % of control (lower = more cytotoxic) in [5] turned out to be 54.1%. Moreover, the viability (% of control) in assay [6] came out at 2.69%. For the same molecule, the Potency entry in [7] and in assay [8] was “inactive” throughout.
Turning to `CN(C)Cc1cccc(N=C(c2ccccc2)c2c(O)[nH]c3cc(C(=O)N(C)C)ccc23)c1`, in assay [1], the parasite growth, % of DMSO control was 16.4%. In [2], this molecule returned a parasite growth remaining, % of DMSO control (lower = more inhibition) of 30.5%. In assay [3], this molecule showed a parasite growth, % of control (lower = inhibition) of 12.9%. Also, the cell viability, % of control (lower = more cytotoxic) in assay [5] was 6.16%. In addition, the viability (% of control) in [6] is 6.94%. Also, the Potency entry in [7] and in assay [8] was “inactive” throughout.
For `Cc1cccc(Nc2nc(-c3ccncc3)cs2)c1`, the parasite growth, % of DMSO control in assay [1] was determined as 29.1%. The parasite growth remaining, % of DMSO control (lower = more inhibition) in assay [2] turned out to be 71%. In assay [3], the parasite growth, % of control (lower = inhibition) was found to be 42.6%. For the same molecule, the growth, % of control in assay [4] was 17.7%. Besides, the cell viability, % of control (lower = more cytotoxic) in assay [5] amounted to 75.6%. Also, the viability (% of control) in assay [6] was 82.9%. Further, the Potency result in assay [7] and in assay [8] was “inactive” in each case.

The values are drawn from PubChem BioAssay (NCATS).
